From the supplement of paper PMC10849652
Targets with a hit are over-represented here; the source holds about 7,900 in all. About 0.6% of all pairs of compound and target were hits.

What was measured:
Test in all cases: log2 fold change, soluble protein after heating vs DMSO (PISA); higher = thermal stabilisation; K562 cells, 10 uM, 30 min; active = over 0.2 and 3.5 SD of the protein, either way, in both replicates (recomputed)
erlotinib = compound: C#Cc1cccc(Nc2ncnc3cc(OCCOC)c(OCCOC)cc23)c1 [erlotinib]
Outline: (§1)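 K562 cells at 2×10^6 cells/mL were treated with 10 μM compound for 30 min. Aliquots were heated for 3 min across 48°C-58°C, pooled, and extracted in PBS with 0.5% NP-40 at 4°C; soluble protein was the supernatant after 21,000xg for 90 min. Soluble protein was quantified by TMTpro 16plex LC-MS/MS with channel sums equalised, and reported as log2 fold change in thermal stability against DMSO controls, with values from duplicates.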

[1] = compound: C/C(=N\NC(=O)C1=CC(=CC=C1)S(=O)(=O)N2CCOCC2)/C3=C(C=CC(=C3)Cl)O
Outline: as §1

[2] = compound: C1=CC(=C(C=C1Cl)C2=NC3=NC=CN=C3C(=N2)NC4=CC=NC=C4)F
Outline: as §1

[3] = compound: C1=CC(=CC=C1C2=NC3=C(N2)C=C(C=C3)C(=O)N)OC4=CC=C(C=C4)Cl
Outline: as §1

[4] = compound: C1=CC2=C(C=CC(=C2)/C=C\3/C(=O)NC(=NCC4=CC=CS4)S3)N=C1
Outline: as §1

[5] = compound: C1=CC2=NC=CN=C2C=C1/C=C/3\C(=O)NC(=O)S3
Outline: as §1

[6] = compound: C1=CC=C(C=C1)C2=NC(=C(N2)C3=CC=NC=C3)C4=CC(=C(C=C4)Cl)O
Outline: as §1

[7] = compound: C1=CC=C2C(=C1)C3=NNC4=CC=CC(=C43)C2=O
Outline: as §1

[8] = compound: C1CCN(C1)C(=O)NC2=CC=CC(=C2)NC3=NC=C(C(=N3)NCCC4=CN=CN4)Br
Outline: as §1

[9] = compound: C1CN(CCC1(CC2=CC=C(C=C2)Cl)N)C3=NC=NC4=C3C=CN4
Outline: as §1

Measured: log2 fold change

HPCAL1 (UniProt P37235)
inactive: erlotinib 0.011 | [1] 0.048 | [2] 0.029 | [3] 0 | [4] 0 | [5] 0.057 | [6] -0.063 | [7] 0.002 | [8] 0.013 | [9] -0.034

IFT74 (UniProt Q96LB3)
UniProt Q96LB3, sequence (Q96LB3 whole entry, looked up): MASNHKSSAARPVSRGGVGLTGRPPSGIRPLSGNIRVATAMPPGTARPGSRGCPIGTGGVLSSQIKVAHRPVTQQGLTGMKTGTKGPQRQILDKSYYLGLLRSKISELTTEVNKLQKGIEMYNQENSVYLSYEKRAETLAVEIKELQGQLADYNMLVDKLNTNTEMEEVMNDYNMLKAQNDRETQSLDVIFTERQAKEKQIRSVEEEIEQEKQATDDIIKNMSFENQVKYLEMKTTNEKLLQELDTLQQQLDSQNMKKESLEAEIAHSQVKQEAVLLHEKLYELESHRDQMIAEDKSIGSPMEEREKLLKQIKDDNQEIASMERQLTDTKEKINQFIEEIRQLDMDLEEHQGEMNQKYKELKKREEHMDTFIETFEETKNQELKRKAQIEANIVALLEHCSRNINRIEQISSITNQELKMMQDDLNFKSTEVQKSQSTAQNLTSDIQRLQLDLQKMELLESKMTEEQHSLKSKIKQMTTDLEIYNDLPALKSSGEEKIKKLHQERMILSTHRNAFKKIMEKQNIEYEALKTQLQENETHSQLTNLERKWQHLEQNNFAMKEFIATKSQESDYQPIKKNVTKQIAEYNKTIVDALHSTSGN
inactive: erlotinib 0.248 | [2] 0.125 | [3] -0.352 | [4] 0.087 | [5] -0.033 | [6] 0.211 | [7] -0.038 | [8] -0.076 | [9] 0.337
active: [1] -0.95

GMEB1 (UniProt Q9Y692)
UniProt Q9Y692, sequence (Q9Y692 whole entry, looked up): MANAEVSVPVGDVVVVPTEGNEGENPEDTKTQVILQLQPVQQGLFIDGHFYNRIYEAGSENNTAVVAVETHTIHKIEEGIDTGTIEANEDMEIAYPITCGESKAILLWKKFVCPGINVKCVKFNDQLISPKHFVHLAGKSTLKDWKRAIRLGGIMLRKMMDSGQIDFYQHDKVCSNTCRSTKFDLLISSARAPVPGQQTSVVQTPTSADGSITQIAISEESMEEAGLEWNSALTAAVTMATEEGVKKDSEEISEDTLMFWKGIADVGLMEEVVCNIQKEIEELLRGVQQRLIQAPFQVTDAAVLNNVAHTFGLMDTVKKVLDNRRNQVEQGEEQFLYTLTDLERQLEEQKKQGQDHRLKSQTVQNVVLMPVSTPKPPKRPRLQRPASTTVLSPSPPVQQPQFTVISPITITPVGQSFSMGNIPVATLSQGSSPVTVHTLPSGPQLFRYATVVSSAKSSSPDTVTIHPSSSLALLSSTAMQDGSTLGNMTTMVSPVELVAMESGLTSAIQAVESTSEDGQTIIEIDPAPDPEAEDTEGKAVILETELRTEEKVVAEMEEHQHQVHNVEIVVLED
inactive: erlotinib 0.106 | [1] 0.071 | [2] 0.012 | [3] -0.005 | [4] -0.006 | [5] 0.009 | [6] -0.027 | [7] -0.089 | [8] 0.004 | [9] 0.036

GTF3C5 isoform 3 (UniProt Q9Y5Q8)
UniProt Q9Y5Q8, sequence (Q9Y5Q8 whole entry, looked up): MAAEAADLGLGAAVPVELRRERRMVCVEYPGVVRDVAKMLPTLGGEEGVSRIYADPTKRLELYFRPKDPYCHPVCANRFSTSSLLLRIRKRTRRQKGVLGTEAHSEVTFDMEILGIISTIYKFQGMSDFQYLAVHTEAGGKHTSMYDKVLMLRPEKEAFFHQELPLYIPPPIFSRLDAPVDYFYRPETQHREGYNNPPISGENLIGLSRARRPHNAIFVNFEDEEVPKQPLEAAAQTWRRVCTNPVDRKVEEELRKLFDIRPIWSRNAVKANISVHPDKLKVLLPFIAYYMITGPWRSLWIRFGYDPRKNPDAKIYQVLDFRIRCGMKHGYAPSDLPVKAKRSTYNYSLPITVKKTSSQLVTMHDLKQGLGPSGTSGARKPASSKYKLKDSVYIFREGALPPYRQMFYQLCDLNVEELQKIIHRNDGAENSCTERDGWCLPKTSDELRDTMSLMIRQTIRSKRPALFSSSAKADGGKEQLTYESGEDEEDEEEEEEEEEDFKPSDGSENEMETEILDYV
active: [4] -0.413
inactive: erlotinib 0.085 | [1] 0.293 | [2] -0.078 | [3] -0.049 | [5] -0.056 | [6] -0.089 | [7] 0.079 | [8] -0.067 | [9] -0.038

GATD1 (UniProt Q8NB37)
UniProt Q8NB37, sequence (Q8NB37 whole entry, looked up): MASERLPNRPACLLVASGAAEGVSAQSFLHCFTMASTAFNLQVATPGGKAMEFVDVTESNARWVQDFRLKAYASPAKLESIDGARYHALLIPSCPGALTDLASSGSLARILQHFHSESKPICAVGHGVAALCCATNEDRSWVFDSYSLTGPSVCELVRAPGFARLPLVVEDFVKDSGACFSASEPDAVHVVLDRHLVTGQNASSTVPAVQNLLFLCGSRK
inactive: erlotinib 0.028 | [1] -0.006 | [2] 0.111 | [3] -0.012 | [4] 0.057 | [5] 0.007 | [6] -0.01 | [7] 0.047 | [8] -0.006 | [9] 0.098

GCLM (UniProt P48507)
UniProt P48507, sequence (P48507 whole entry, looked up): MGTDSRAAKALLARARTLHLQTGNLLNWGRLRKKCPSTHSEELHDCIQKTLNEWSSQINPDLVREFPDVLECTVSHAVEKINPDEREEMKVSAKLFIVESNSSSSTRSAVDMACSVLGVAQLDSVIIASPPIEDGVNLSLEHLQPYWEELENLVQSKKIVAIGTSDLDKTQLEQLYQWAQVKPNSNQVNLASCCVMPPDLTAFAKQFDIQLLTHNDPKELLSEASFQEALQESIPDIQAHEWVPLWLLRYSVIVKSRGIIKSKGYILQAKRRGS
inactive: erlotinib -0.054 | [1] 0.199 | [2] 0.014 | [3] -0.019 | [4] -0.078 | [5] 0.088 | [6] -0.006 | [7] 0.064 | [8] -0.008 | [9] -0.035

HOOK3 (UniProt Q86VS8)
UniProt Q86VS8, sequence (Q86VS8 whole entry, looked up): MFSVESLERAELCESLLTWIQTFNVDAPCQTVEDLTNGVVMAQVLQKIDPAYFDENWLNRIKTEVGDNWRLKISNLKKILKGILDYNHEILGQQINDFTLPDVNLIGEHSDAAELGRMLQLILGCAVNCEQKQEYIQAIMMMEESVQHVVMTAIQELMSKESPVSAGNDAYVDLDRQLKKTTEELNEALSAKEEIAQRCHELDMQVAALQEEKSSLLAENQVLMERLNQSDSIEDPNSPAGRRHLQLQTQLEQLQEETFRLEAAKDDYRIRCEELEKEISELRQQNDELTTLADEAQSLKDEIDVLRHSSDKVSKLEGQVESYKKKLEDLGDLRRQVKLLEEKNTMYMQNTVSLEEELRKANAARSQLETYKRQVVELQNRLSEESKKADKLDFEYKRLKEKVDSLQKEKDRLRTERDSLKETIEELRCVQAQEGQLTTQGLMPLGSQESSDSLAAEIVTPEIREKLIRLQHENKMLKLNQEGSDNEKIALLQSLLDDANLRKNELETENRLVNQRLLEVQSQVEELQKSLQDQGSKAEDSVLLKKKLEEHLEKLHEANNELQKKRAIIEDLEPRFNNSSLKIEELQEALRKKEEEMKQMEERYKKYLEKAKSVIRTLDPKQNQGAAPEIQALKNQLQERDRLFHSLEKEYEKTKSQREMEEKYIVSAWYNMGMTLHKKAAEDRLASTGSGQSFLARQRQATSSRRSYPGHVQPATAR
inactive: erlotinib 0.04 | [1] 0.039 | [2] 0.009 | [3] -0.008 | [4] 0.055 | [5] 0.032 | [6] -0.002 | [7] -0.036 | [8] -0.005 | [9] -0.024

GTF2A2 (UniProt P52657)
UniProt P52657, sequence (P52657 whole entry, looked up): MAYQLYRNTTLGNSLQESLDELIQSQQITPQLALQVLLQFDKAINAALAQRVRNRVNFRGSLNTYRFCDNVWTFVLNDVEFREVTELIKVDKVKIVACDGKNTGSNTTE
inactive: erlotinib -0.057 | [1] 0.048 | [2] 0.089 | [3] -0.005 | [4] 0.132 | [5] 0.038 | [6] -0.002 | [7] -0.02 | [8] 0.008 | [9] 0.07

FUCA1 (UniProt P04066)
UniProt P04066, sequence (P04066 whole entry, looked up): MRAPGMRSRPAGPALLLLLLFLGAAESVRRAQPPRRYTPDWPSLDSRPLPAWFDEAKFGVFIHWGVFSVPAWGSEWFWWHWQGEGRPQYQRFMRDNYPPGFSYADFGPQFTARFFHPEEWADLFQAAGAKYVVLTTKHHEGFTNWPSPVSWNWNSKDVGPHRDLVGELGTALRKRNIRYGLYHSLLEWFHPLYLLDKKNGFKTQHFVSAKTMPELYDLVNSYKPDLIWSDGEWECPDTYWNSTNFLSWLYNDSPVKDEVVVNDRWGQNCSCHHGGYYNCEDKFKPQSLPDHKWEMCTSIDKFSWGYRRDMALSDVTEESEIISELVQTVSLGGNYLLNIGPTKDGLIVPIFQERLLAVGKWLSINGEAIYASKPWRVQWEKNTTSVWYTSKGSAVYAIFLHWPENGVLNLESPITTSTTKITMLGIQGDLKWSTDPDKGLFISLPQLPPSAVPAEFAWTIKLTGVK
inactive: erlotinib 0.01 | [1] 0.024 | [2] 0.049 | [3] -0.007 | [4] 0.031 | [5] -0.004 | [6] -0.004 | [7] 0.044 | [8] 0.012 | [9] 0.018

HNRNPH1 (UniProt P31943)
UniProt P31943, sequence (P31943 whole entry, looked up): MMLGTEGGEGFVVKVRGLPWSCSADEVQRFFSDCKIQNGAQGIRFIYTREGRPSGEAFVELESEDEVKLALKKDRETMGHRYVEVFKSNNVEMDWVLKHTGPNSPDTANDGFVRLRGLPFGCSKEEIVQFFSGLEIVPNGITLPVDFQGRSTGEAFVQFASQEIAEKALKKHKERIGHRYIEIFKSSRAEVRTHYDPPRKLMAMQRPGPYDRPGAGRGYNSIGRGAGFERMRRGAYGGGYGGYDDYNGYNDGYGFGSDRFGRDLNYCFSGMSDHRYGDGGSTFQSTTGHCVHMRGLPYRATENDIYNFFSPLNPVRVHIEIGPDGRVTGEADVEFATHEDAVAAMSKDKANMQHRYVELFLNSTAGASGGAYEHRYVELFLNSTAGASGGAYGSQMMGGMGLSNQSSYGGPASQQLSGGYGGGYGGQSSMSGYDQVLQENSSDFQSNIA
inactive: erlotinib 0.043 | [1] 0.102 | [2] -0.04 | [3] 0.004 | [4] -0.035 | [5] -0.012 | [6] -0.016 | [7] 0.007 | [8] -0.1 | [9] -0.023

FMC1 (UniProt Q96HJ9)
UniProt Q96HJ9, sequence (Q96HJ9 whole entry, looked up): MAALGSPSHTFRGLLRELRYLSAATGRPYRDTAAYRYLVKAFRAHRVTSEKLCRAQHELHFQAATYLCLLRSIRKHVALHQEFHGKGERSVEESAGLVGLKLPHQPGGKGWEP
inactive: erlotinib 0 | [1] 0.072 | [2] 0.083 | [3] 0.004 | [4] 0.108 | [5] -0.063 | [7] 0.001 | [8] -0.026 | [9] -0.042
active: [6] 0.319

HMGN2 (UniProt P05204)
inactive: erlotinib -0.02 | [1] -0.01 | [2] -0.255 | [3] 0.034 | [4] -0.125 | [5] -0.039 | [6] -0.052 | [7] 0.059 | [8] 0.011 | [9] 0.019

FIS1 (UniProt Q9Y3D6)
UniProt Q9Y3D6, sequence (Q9Y3D6 whole entry, looked up): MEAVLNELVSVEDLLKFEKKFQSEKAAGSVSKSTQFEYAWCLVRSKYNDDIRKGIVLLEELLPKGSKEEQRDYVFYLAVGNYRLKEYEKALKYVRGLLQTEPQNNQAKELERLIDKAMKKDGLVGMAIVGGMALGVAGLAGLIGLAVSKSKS
inactive: erlotinib 0.013 | [1] 0.066 | [2] 0.015 | [3] 0.01 | [4] -0.034 | [5] 0.024 | [6] -0.025 | [7] 0.02 | [8] -0.06 | [9] 0.09

GLUL (UniProt P15104)
UniProt P15104, sequence (P15104 whole entry, looked up): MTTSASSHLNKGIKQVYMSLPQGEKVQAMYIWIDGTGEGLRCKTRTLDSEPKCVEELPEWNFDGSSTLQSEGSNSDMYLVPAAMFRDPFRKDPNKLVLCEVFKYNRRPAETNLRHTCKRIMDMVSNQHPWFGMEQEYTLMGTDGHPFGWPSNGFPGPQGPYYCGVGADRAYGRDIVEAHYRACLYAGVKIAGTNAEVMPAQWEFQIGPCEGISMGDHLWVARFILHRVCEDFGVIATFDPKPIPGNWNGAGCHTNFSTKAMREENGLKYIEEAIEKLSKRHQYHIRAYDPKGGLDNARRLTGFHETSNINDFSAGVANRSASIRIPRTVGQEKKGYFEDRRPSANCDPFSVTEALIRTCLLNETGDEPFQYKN
inactive: erlotinib -0.058 | [1] 0.016 | [2] 0.027 | [3] 0.022 | [4] -0.006 | [5] -0.003 | [6] -0.007 | [7] -0.045 | [8] -0.037 | [9] 0.017

GOPC (UniProt Q9HD26)
inactive: erlotinib 0.016 | [1] 0.051 | [2] -0.284 | [3] -0.178 | [4] -0.027 | [5] -0.147 | [6] -0.008 | [7] 0.265 | [8] -0.036 | [9] 0.06
